Our source for the Potency values is PubChem BioAssay (NCATS).

Records with an inconclusive call do not appear. Unmarked numbers belong to inactive results. Activity calls are given as the source filed them. Calls come from the whole dose curve; as a rule, active = well fitted inhibition curve with a large enough effect; inconclusive = small, poorly fitted or top-dose-only effect; inactive = no such curve, though single readings can be large or run the other way.

Test [1] relates to Zika virus NS2B-NS3 protease (unlinked complex). The test is described as follows: Primary screen GU Rhodamine qHTS for Zika virus inhibitors: Unlinked NS2B-NS3 protease assay (AID 1347159). Note: nearly all actives have a fitted effect of over 60% in size. The method in brief:
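A qHTS format was used, with compound concentrations ranging up to 114 microM. Each compound was preincubated with 25 nM NS2B-NS3 protease, and the substrate was then added at 1.5 microM. Curves were fitted with a 4-parameter Hill model.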

The subject of test [2] is Zika virus NS2B-NS3 protease (linked construct). Kind of test: Primary screen NINDS Rhodamine qHTS for Zika virus inhibitors (AID 1347160). Note: nearly all actives have a fitted effect of over 55% in size. In a few lines:
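Kinetic fluorescence (Ex 480 nm, Em 540 nm) over 15 min with 1.5 microM Rhodamine110 peptide and 25 nM linked protease.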
A general note: Quantitative high-throughput screening tests each substance at several concentrations.
Potency is the fitted concentration of half-maximal effect.

Take `Nc1c(S(=O)(=O)c2ccccc2)c2nc3ccccc3nc2n1-c1ccc(F)cc1`: the Potency entry in test [1] and in test [2] was “inactive” each time.
For the compound `COc1cccc(CN(C(=O)CC(C)(C)C)[C@H]2C[C@H](C(=O)N3CCNCC3)N(Cc3ccc4c(c3)OCO4)C2)c1`, the Potency entry in test [1] and in test [2] was “inactive” in each case.
On to `C[C@@H](c1ccc2nccn2c1)n1nnc2ncc(-c3cnn(C)c3)nc21`, for which the Potency entry in test [1] and in test [2] was “inactive” each time.
`COc1ccc2c(c1)C(C(=O)N(Cc1ccc(N(C)C)cc1)c1ccc(C(C)C)cc1)CCC2` (centres undefined): the Potency result in test [1] and in test [2] was “inactive” in each case.
Turning to `NCC(CNc1nc(Nc2cccc(NC(=O)N3CCCC3)c2)ncc1I)C(=O)c1cccs1` (centres undefined), the Potency result in test [1] and in test [2] was “inactive” throughout.
As for `CC1(C(=O)Nc2ccc(F)nc2)CCCN1c1nc(Nc2cc(C3CC3)[nH]n2)c2cccn2n1` (centres undefined), the Potency entry in test [1] and in test [2] was “inactive” throughout.
For `Cc1cc(C(=O)Cn2cc(C#N)ccc2=O)c(C)n1Cc1ccccc1`, the Potency result in test [1] and in test [2] was “inactive” throughout.
Turning to `CC(C)(CO)c1cc2cc(NC(=O)C3(c4ccc5c(c4)OC(F)(F)O5)CC3)c(F)cc2n1CC(O)CO` (centres undefined), the Potency result in test [1] and in test [2] was “inactive” each time.
Turning to `CC1=C2C[C@@]3(C)C(CCC[C@@H]3C)C(O)C2OC1=O` (some centres undefined), the Potency result in test [1] and in test [2] was “inactive” each time.
As to `CC1(C)CN(C(=O)c2ccc(-c3cccc4nc(NC(=O)C5CC5)nn34)cc2)C1`, the Potency entry in test [1] and in test [2] was “inactive” in each case.
Regarding `CCn1c(-c2nonc2N)nc2c(C#CCO)ncc(OCCCN)c21`, the Potency entry in test [1] and in test [2] was “inactive” each time.
On to `COc1ccc(C[C@H]2COC(=O)[C@@H]2Cc2ccc(O[C@@H]3O[C@H](CO)[C@@H](O)[C@H](O)[C@H]3O)c(OC)c2)cc1OC`, for which the Potency entry in test [1] and in test [2] was “inactive” in each case.
`N#Cc1cc(CN2CCC(Nc3ncnc4sc(Cl)cc34)CC2)ccc1F`: the Potency entry in test [1] and in test [2] was “inactive” each time.
`CC(=O)O[C@@H]1C[C@@]2(C)C(CC[C@]3(C)C2CC=C2C4CC(C)(C)CC[C@]4(C(=O)O)CC[C@]23C)C(C)(C)[C@H]1O` (some centres undefined): the Potency in test [1] is 7.08 µM (active); in test [2], 11.2 µM (active).
As for `O=C(Nc1ccccc1C(=O)NC1CCCCNC1=O)c1cc2ccccc2s1` (centres undefined), the Potency in test [1] is 31.6 µM (active). For the same compound, the Potency result in test [2] was “inactive”.
Turning to `O=C(N[C@@H]1CCCc2c1cnn2-c1ccc(F)cc1F)c1ccccn1`, the Potency result in test [1] and in test [2] was “inactive” in each case.
Regarding `Cc1cc(C)nc(SCC(=O)Nc2ncc(Cc3cccc4ccccc34)s2)n1`, the Potency result in test [1] and in test [2] was “inactive” throughout.
With `CN(C)C(=O)C(=O)c1cn(C)c2cc(Cl)c(C(=O)N3CCC(Cc4ccc(F)cc4)CC3)cc12`, the Potency result in test [1] and in test [2] was “inactive” in each case.
`C=C1/C(=C/C=C2\CCC[C@]3(C)[C@@H]([C@H](C)CC[C@@H](O)C(C)(C)O)CC[C@@H]23)C[C@@H](O)C[C@@H]1O`: the Potency entry in test [1] and in test [2] was “inactive” each time.
Regarding `Cn1cc(-c2cnn3c(N)c(Br)c(C4CCCNC4)nc23)cn1` (centres undefined), the Potency result in test [1] and in test [2] was “inactive” throughout.
Take `Cc1ccc(C)c(NS(=O)(=O)c2cc(C(=O)Nc3ccccc3-c3ccccc3)ccc2C)c1`: the Potency result in test [1] and in test [2] was “inactive” throughout.
As for `Cc1cnc(-c2ccccc2C(C)C)nc1NCc1ccc(-n2ccnn2)cc1`, the Potency entry in test [1] and in test [2] was “inactive” each time.
With `COc1cc(/C=C2\CCCN([C@@H](C)c3ccc(F)cc3)C2=O)ccc1-n1cnc(C)c1`, the Potency entry in test [1] and in test [2] was “inactive” each time.
Take `CC#CC(=O)Nc1ccc2ncnc(Nc3cccc(Br)c3)c2c1`: the Potency entry in test [1] and in test [2] was “inactive” each time.
As to `Cc1cn2c(n1)Cc1ccc(Cl)cc1C(c1ccc(N)cc1)=N2`, the Potency entry in test [1] and in test [2] was “inactive” in each case.
For `C=C(C)C1CC(O)C(C)C12CC(O)C1(C)OC1C2O` (centres undefined), the Potency result in test [1] and in test [2] was “inactive” each time.
As for `O=C(NCCN1CCN(c2cccc3ccc(O)cc23)CC1)c1ccc(F)cc1`, the Potency result in test [1] and in test [2] was “inactive” throughout.
In the case of `C#CCCCn1cc(-c2cccc3c2N[C@H](C)CC(=O)N3)cn1`, the Potency result in test [1] and in test [2] was “inactive” each time.
Regarding `CC(CCC1(O)OC2CC3C4CC=C5C[C@@H](O[C@@H]6O[C@H](CO)[C@@H](O[C@@H]7O[C@@H](C)[C@H](O)[C@@H](O)[C@H]7O)[C@H](O)[C@H]6O[C@@H]6O[C@@H](C)[C@H](O)[C@@H](O)[C@H]6O)CC[C@]5(C)C4CC[C@]3(C)[C@@]2(O)[C@@H]1C)CO[C@@H]1O[C@H](CO)[C@@H](O)[C@H](O)[C@H]1O` (some centres undefined), the Potency result in test [1] and in test [2] was “inactive” throughout.
Take `COC1C(O)C(OC2CCC3(C)C(CCC45CCC6C7(COC(=O)C7)OC4(O)C6(C)CCC35)C2)OC(C)C1OC1OC(CO)C(OC2OC(CO)C(O)C(O)C2O)C(O)C1O` (centres undefined): the Potency result in test [1] and in test [2] was “inactive” each time.
As for `COc1ccc(-c2cnc3c(-c4cccc5ncccc45)cnn3c2)cc1`, the Potency entry in test [1] and in test [2] was “inactive” in each case.
For `C=C1CC[C@@H](O)[C@]2(C)CC[C@H]3C(=C)C(=O)O[C@@H]3[C@@H]12`, the Potency result in test [1] and in test [2] was “inactive” throughout.
